Calls of active or inactive are those of the source. Unless noted, how the calls were made is not given here.

The values that follow come from PubChem BioAssay.

Experiment [1] concerns Wnt5a (protein binding on small-molecule microarray). Put plainly: Wnt5a binders on small-molecule microarray, primary screen, biophysical, 635/667 nm fluorescence (AID 1142).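 Further: fluorescence read at 667 nm with signal to noise per printed feature.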 To be noted: 635 nm fluorescence, higher = more signal.
Experiment [2] in a line: cell viability in Huh7 cells, primary screen, cytotoxicity control for HCV replication inhibitor project, CellTiter-Glo luminescence, basal, 48 h (AID 1143).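 Further: Huh7 hepatoma cells carrying a hepatitis C replication reporter with no stimulus; test concentration not given here.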 Particulars: Huh7 HCV replicon, higher = more signal, called active from +8 up or from −8 down. In general terms: ATP-based viability assays read luminescence as a measure of living cells.
A short description of experiment [3]: P. aeruginosa biofilm formation inhibitors, primary screen, PAO1 strain, BacTiter-Glo luminescence, LB-PBS (AID 1144). Particulars: 12 h, higher = more signal.
A short description of experiment [4]: CREB reporter modulators without forskolin, primary screen, cell-based, PC12, CRE-LacZ reporter, unstimulated (AID 1145). Particulars: no forskolin, luminescence, 4.5 h, higher = more signal, called active from +8 up or from −8 down.
Experiment [5] is described as follows: CREB reporter modulators under forskolin, primary screen, cell-based, PC12, CRE-LacZ reporter, forskolin-stimulated (AID 1146).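 Further: PC12 cells with 6xCRE LacZ reporter stimulated by forskolin 10 µM; beta-galactosidase reporter signal reflecting CREB driven transcription.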 To be noted: luminescence, 4.5 h, higher = more signal, called active from +8 up or from −8 down.
Experiment [6] concerns the target Streptavidin (Streptomyces avidinii) (UniProt P22629). Put plainly: streptavidin binders on small-molecule microarray, primary screen, artefact control for SMM compound annotation, biophysical, 635/667 nm fluorescence (AID 1147).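 Further: signal reflects streptavidin binding to arrayed compounds as a control protein.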 To be noted: streptavidin binding, higher = more signal.
Experiment [7] is described as follows: small-molecule binders of probe aInhba, primary screen, biochemical, small-molecule microarray, 635/667 nm fluorescence (AID 1148).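 Further: score merges 667nm spot fluorescence with signal-to-noise for antibody binding to printed compounds.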 Particulars: higher = more signal.
Experiment [8] concerns the target Torsin-1A (Homo sapiens) (UniProt O14656). Put plainly: torsin A binders from cell lysate, primary screen, small-molecule microarray, wild-type, 635/667 nm (AID 1149). To be noted: COS7 hTOR1A-WT lysate, 635 nm fluorescence, higher = more signal.
For experiment [9] the target is unchanged. Put plainly: small-molecule binders of mutant TOR1A in lysate, primary screen, cell lysate, small-molecule microarray, COS7 lysate, 635/667 nm fluorescence (AID 1150).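 Further: score pools 667 nm emission and signal to noise measuring lysate protein binding.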 Particulars: COS7 hTOR1A mutant lysate, 635 nm fluorescence, higher = more signal.
The test system of experiment [10] is Sonic hedgehog protein (Shh). As to the kind of experiment: small-molecule binders of Shh protein, primary screen, biochemical, small-molecule microarray, 635/667 nm fluorescence (AID 1151).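 Further: Shh protein binding to compounds spotted on small-molecule microarray slides; score combines spot fluorescence intensity with signal-to-noise across triplicate slides.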 Particulars: small-molecule microarray binding, 635 nm fluorescence; higher = more signal.

Sequence of Streptavidin (Streptomyces avidinii) (P22629 whole entry, looked up): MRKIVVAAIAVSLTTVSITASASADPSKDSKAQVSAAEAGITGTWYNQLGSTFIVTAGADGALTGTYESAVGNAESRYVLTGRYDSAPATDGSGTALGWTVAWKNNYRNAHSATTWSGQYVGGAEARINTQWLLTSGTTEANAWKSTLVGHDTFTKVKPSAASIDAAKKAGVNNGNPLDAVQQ
Sequence of Torsin-1A (Homo sapiens) (O14656 whole entry, looked up): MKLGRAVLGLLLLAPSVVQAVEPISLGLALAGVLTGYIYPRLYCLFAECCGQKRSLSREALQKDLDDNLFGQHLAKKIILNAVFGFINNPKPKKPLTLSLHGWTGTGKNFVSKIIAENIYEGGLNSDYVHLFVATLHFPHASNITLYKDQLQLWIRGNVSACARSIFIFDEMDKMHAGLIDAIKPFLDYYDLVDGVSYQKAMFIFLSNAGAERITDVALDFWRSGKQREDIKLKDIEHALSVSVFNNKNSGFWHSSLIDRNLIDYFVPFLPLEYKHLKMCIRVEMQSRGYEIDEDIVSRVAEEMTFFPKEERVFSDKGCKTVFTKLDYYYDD

With `C=C(C(=O)CC[C@H](OC(=O)c1cccnc1)c1cccc(OCCO)c1)C(C)C`, the composite z-score in experiment [1] is -0.13; in [6], 0.0502; in experiment [7], -0.0719; in experiment [8], 1.17; in experiment [9] it was -0.206; in [10] it was 0.389. In addition, the z-score was -1.04 (inactive) in experiment [2], -0.285 (inactive) in experiment [3], 17.7 (active) in experiment [4] and -0.464 (inactive) in experiment [5].
With `CON(C)C(=O)C=C1C[C@@H](c2cccc(Cl)c2)O[C@@H](c2cccc(Cl)c2)O1`, the composite z-score in experiment [1] was -0.124; in experiment [6], 2.55; in experiment [7], -0.183; in [8], 0.643; in experiment [9], 0.124; in experiment [10] it was 0.774. Besides, the z-score was -3.94 (inactive) in experiment [2], 0.875 (inactive) in experiment [3], 0.481 (inactive) in experiment [4] and -1.07 (inactive) in experiment [5].
For the compound `CN(C)C(=O)[C@@]1(Cc2ccccc2N=[N+]=[N-])COC(c2ccc(OCCCO)cc2)=N1`, the composite z-score in experiment [1] was 0.932; in experiment [6], 0.726; in experiment [7], -0.0171; in experiment [8], 0.425; in [9], 0.837; in experiment [10] it was -0.215. Also, the z-score in [2] was -2.68 (inactive); in [3] it was 0.618 (inactive); in experiment [4] it was 0.942 (inactive); in experiment [5], 0.646 (inactive).
Regarding `COc1c(C)cc(-c2cc3c(c(-c4ccccc4)n2)[Si](C(C)C)(C(C)C)OC3)cc1C`, the composite z-score in experiment [1] was 0.0775; in [6], 0.657; in [7] it was -0.0313; in [8] it was 0.124; in [9], -0.402; in experiment [10], 0.513. The z-score in [2] is 0.109 (inactive); in experiment [3], -0.661 (inactive); in experiment [4], -0.491 (inactive); in [5], -0.478 (inactive).
For the compound `C[C@H]1C2=C3C(CC[C@H]4C(OCc5ccc(F)cc5C(F)(F)F)OC[C@](C)([C@@H]34)N(C(=O)OC(C)(C)C)C2)C(CO)C1CO` (stereo not given in full), the composite z-score in experiment [1] was 0.24; in [6], 1.38; in experiment [7] it was -0.0214; in experiment [8], 0.28; in experiment [9] it was 0.222; in [10], -1.38. The z-score was -2.85 (inactive) in experiment [2], 0.36 (inactive) in [3], 0.779 (inactive) in experiment [4] and 0.677 (inactive) in experiment [5].
In the case of `COCCOC(=O)N1C(=O)[C@@]2(c3cc(C#CC4(O)CCCCCC4)ccc31)[C@H](C(=O)N1CCCCCCC1)[C@H]1C(=O)O[C@H](c3ccccc3)[C@H](c3ccccc3)N1[C@@H]2c1ccc(OCCO)cc1`, the composite z-score in [1] was determined as 1.19; in [6], 2.63; in experiment [7], 1.85; in experiment [8], 1.25; in experiment [9], 1.8; in experiment [10], 2.17. Further, the z-score in experiment [2] was -3.66 (inactive); in [3], 0.629 (inactive); in experiment [4], 0.623 (inactive); in [5], -0.532 (inactive).
Regarding `[N-]=[N+]=Nc1ccccc1C[C@]1(C(=O)NCc2ccccc2)N=C(c2ccc(OCCCO)cc2)O[C@H]1c1ccccc1`, the composite z-score in experiment [1] is 0.307; in [6] it was 1.44; in experiment [7], 0.192; in experiment [8] it was 0.403; in experiment [9] it was 0.687; in experiment [10], -0.312. Further, the z-score in experiment [2] is -3.03 (inactive); in [3] it was -0.523 (inactive); in [4], -0.585 (inactive); in [5], 1.15 (inactive).
For the compound `COCCOC(=O)N1C(=O)[C@@]2(c3ccccc31)[C@H](c1ccc(OCCO)cc1)N1[C@H](c3ccccc3)[C@H](c3ccccc3)OC(=O)[C@H]1[C@@H]2C(=O)Nc1nc2ccccc2s1`, the composite z-score in experiment [1] was 0.528; in [6] it was 0.962; in experiment [7] it was 0.239; in [8], 0.73; in experiment [9] it was 0.558; in [10], 1.1. Besides, the z-score in [2] was -1.49 (inactive); in [3], -0.58 (inactive); in experiment [4], 0.505 (inactive); in experiment [5], 11.9 (active).
Consider `CCOC(=O)C1=C[C@@H](c2ccccc2)N(S(=O)(=O)c2ccc(C)cc2)[C@H]1c1cccc(Cl)c1`, for which the composite z-score in [1] amounted to 0.55; in experiment [6], 1.34; in experiment [7], 0.351; in experiment [8] it was 0.631; in experiment [9], 0.569; in experiment [10], 0.319. In addition, the z-score in experiment [2] was -3.89 (inactive); in [3] it was 1.51 (inactive); in experiment [4], 0.182 (inactive); in experiment [5], -0.451 (inactive).
In the case of `CC(=O)n1cc(C(O)C2C=CC3C(=O)N(Cc4ccccc4)C(=O)C3N2n2cnnc2)c2ccccc21` (stereo not given), the composite z-score in experiment [1] was 0.363; in experiment [6], 1.05; in experiment [7] it was -0.152; in experiment [8], -0.466; in [9], -0.0022; in [10], 0.204. In addition, the z-score in [2] was 0.276 (inactive); in experiment [3], 1.3 (inactive); in [4] it was 0.631 (inactive); in experiment [5], -0.696 (inactive).
Take `NC(=O)NCC#Cc1ccc2c(c1)[C@]1(C(=O)N2)[C@H](c2ccc(O)cc2)N2[C@H](c3ccccc3)[C@H](c3ccccc3)OC(=O)[C@H]2[C@@H]1C(=O)Nc1nc2ccccc2s1`: the composite z-score is 0.303 in [1]; 0.106 in [6]; -0.0018 in experiment [7]; 0.374 in experiment [8]; -0.0346 in experiment [9]; 1.09 in experiment [10]. Moreover, the z-score in [2] was -0.623 (inactive); in [3] it was -1.41 (inactive); in experiment [4], -0.788 (inactive); in [5], -0.988 (inactive).
For `CCOC(=O)C[C@H]1[C@H](OC(=O)Cc2ccc3c(c2)OCO3)[C@@H](NC(=O)Cc2ccc(OC)cc2)c2cc(OCCCO)ccc2N1C(=O)c1ccccc1`, the composite z-score in experiment [1] was 0.194; in experiment [6], 0.421; in experiment [7] it was -0.103; in [8], -0.334; in experiment [9], 0.426; in experiment [10], 0.528. The z-score is -0.0801 (inactive) in experiment [2], -0.112 (inactive) in [3], 0.222 (inactive) in [4] and -0.377 (inactive) in experiment [5].
On to `C=C(COC)/C(=C/C[C@@H](OC(=O)c1ccncc1)c1cccc(OCCO)c1)c1cnc2ccccc2c1`, for which the composite z-score in experiment [1] was 0.381; in experiment [6], 2.64; in [7], 0.248; in experiment [8], 1.16; in [9] it was 2.74; in experiment [10], 2.3. For the same compound, the z-score in experiment [2] was -8.02 (active); in experiment [3], -0.639 (inactive); in experiment [4], 12.6 (active); in experiment [5], 0.818 (inactive).
For `C=CCN1C(=O)[C@@]2(O[C@@H](CCn3cc([C@H](O)c4ccccc4)nn3)[C@H]([Si](C)(C)c3ccc(OC)cc3)[C@H]2C)c2ccccc21`, the composite z-score in experiment [1] was 0.351; in experiment [6], -0.0664; in experiment [7], 0.134; in experiment [8], -0.0628; in experiment [9] it was -0.168; in experiment [10], 1.7. The z-score in [2] was -3.85 (inactive); in experiment [3] it was 0.0526 (inactive); in [4], 3.9 (inactive); in experiment [5] it was -0.448 (inactive).
